Screening data as filed in PubChem BioAssay.
An excerpt weighted towards active compounds, which were near 4.8% of everything screened.
ATXN2 expr inh: reduces ATXN2 reporter expression in HEK-293 cells. HEK-293 ATXN2-luciferase reporter, luminescence, 24 h. Potency, µM (titrated, usually from 57 µM), for the others: at the top dose activity change, negative = inhibition, usual class: inhibitors. 360,000 tested, 0.72% active; further: potency means the concentration at half of the fitted maximal effect; on the % scale 0 is the no-effect control and ±100 the full control effect; nearly all actives have a fitted effect of over 55% in size
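qHTS (up to 57 uM final) was run with 24 h compound exposure of reporter cells at 37 °C. Each well was multiplexed: SteadyGlo luminescence measured ATXN2-luciferase expression after a fluorogenic Gly-Phe-AFC viability readout (25 uM final).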
USP2a block: inhibitors of human ubiquitin-specific protease USP2a; O75604; USP2 core, Ub-CHOP2 coupled fluorogenic reporter, 485/531; Potency, µM (doses to about 38.3 µM), for the others: at the highest dose activity change, negative = inhibition, most hits filed as inhibitors; 330,000 tested, 0.01% active; AID 463254;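 further: potency means the concentration at half of the fitted maximal effect; plate controls were DMSO wells for no effect and full inhibition by NEM control for full effect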
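Cell-free coupled assay: 10nM USP2 core preincubated 30min RT with compound in Tris-HCl pH 8.0/CaCl2/CHAPS buffer, then 25nM Ub-CHOP2 and 25nM reporter substrate; fluorescence (Ex 485/Em 531) read after 60min RT, normalized to NEM inhibition, concentration-response curves fitted.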
ATXN viability: cell viability loss in ATXN counter-screen; S2 cells (HEK-293 line with an ATXN2-luciferase reporter) viability, CellTiter-Fluor protease fluorescence, 24 h; Potency, µM (series often up to 56.7 µM), usual class: cytotoxic; 400,000 tested, 0.49% active; AID 651635; further: potency means the concentration at half of the fitted maximal effect; nearly all actives have a fitted effect of over 40% in size
USP1 inh: inhibitors of human USP1/UAF1 deubiquitinase; O94782; recombinant USP1/UAF1, Ub-Rhodamine cleavage fluorescence; Potency, µM (top dose mostly 57.1 µM), inactives show top-dose activity change, negative = inhibition, most hits filed as inhibitors; 390,000 tested, 0.23% active; AID 743255; further: potency means the concentration at half of the fitted maximal effect; on the % scale 0 is the no-effect control and ±100 the full control effect; nearly all actives have a fitted effect of over 60% in size
Target sequence (O94782 whole entry, looked up): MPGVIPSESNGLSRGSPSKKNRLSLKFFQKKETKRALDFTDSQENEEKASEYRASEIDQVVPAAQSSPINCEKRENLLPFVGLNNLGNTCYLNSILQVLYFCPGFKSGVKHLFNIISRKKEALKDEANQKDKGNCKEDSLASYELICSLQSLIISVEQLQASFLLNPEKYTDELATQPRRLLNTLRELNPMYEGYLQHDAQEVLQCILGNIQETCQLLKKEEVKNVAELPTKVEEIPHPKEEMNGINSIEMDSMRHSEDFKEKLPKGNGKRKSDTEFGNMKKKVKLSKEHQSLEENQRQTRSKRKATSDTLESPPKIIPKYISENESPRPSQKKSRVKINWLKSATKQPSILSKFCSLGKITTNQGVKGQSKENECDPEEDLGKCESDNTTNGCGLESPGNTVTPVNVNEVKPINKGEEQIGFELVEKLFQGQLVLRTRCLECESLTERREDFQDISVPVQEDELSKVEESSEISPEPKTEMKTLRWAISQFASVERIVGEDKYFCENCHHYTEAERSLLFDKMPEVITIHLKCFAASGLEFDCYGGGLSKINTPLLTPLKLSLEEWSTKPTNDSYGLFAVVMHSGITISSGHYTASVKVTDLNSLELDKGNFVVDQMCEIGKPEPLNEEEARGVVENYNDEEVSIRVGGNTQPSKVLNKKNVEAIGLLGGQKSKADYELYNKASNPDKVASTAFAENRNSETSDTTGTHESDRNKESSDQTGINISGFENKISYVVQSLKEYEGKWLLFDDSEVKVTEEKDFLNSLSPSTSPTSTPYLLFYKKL
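USP1/UAF1 complex at 1 nM was preincubated with compound for 15 min at room temperature, then Ub-Rho substrate (150nM final) was added. Fluorescence (480/540 nm) was read kinetically, 6 reads every 60 seconds.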
IL-1B inflam inh: blocks inflammasome-driven IL-1 beta release; THP-1 LPS/ATP IL-1B secretion, AlphaLISA, 16 h; stronger effect = lower value; activity change, % at 57.5 µM; 360,000 tested, 4.7% active; AID 743279; in the data active means activity change below about -50%; inconclusive means mostly about -30% to -49%; further: on the % scale 0 is the no-effect control and ±100 the full control effect
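Secreted IL-1B measured by AlphaLISA bead assay after 16 h compound exposure of THP-1 cells; compounds (final up to 57.5 uM) added 1 h before LPS (250 ng/mL) and ATP (1.25 mM) stimulation; lower signal means less secretion.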
An asterisk follows results filed as active; i = inactive; u = inconclusive; x = not tested or not shown. Unless noted, the call rests on the fitted dose curve; in most records, active means well fitted curve in the direction sought with a large enough effect; inconclusive means small, poorly fitted or top-dose-only effect, or another doubt; inactive means no such curve, though single readings can be large; an effect the other way counts as inactive or inconclusive.

SMILES	ATXN2 expr inh	USP2a block	ATXN viability	USP1 inh	IL-1B inflam inh
COC1=C(Nc2ccc(C)cc2)C(=O)c2ccccc2C1=O	5%	0%	u	-18%	-77*
CCOc1ccc(-c2ccc(NS(=O)(=O)c3cc(C)c(C)cc3C)cc2)nn1	-37%	x	u	-17%	x
COCC1CCN(Cc2cn(Cc3ccccc3)nc2-c2cc3ccccc3o2)CC1	-26%	-1%	i	-8%	-61*
CCCCSC(=S)NC1CCS(=O)(=O)C1 (centres undefined)	-13%	3%	i	-6%	-98*
O=C(Nc1ccccc1-c1ccccc1)c1ccc(Cl)c([N+](=O)[O-])c1	11%	0%	i	-17%	-100*
C=CCN=C(NC#N)SCc1ccccc1	5%	4%	i	-10%	-14
CC(C)c1ccc(S(=O)(=O)c2cc3cc(Br)ccc3oc2=O)cc1	20µM*	4%	i	-20%	8
O=c1c2ccccc2nc(-c2ccccc2)n1Cc1ccc(Cl)cc1	3%	2%	i	-8%	-12
O=C1CSC(c2ccc([N+](=O)[O-])cc2)N1Cc1ccccc1 (centres undefined)	-34%	-1%	i	-21%	6
NC1=NC[C@@H](CC2CCCCC2)N1CCc1cc(C(F)(F)F)cc(C(F)(F)F)c1	20µM*	-28%	18µM*	-19%	-109*
CC[n+]1c(/C=C(\C)Nc2ccccc2)sc2ccccc21	u	1%	i	-6%	-80*
O=[N+]([O-])c1ccc(-c2nc3ccc([N+](=O)[O-])cc3[nH]2)cc1	-32%	2%	u	-8%	-91*
O=S(=O)(Cc1nnnn1-c1ccc(Br)cc1)c1ccccc1	x	x	i	-13%	-22
COc1ccc(N2CCN(C(=O)c3ccc(CNS(=O)(=O)c4cc(C)ccc4C)cc3)CC2)cc1	-22%	1%	u	-11%	-15
COc1ccc(C(=O)/C=C/c2ccc(O)cc2)c2c1CC(O)C(C)(C)O2 (centres undefined)	u	1%	i	-27%	-93*
CN(C)S(=O)(=O)c1cccc(C(=O)Nc2ccccc2[N+](=O)[O-])c1	4%	5%	i	-15%	u
C=CCn1cc(/C=N/Nc2nc3ccccc3[nH]2)c2ccccc21	-4%	1%	u	-24%	-95*
COc1cccc(/C=N/Nc2ncnc3scc(-c4ccccc4)c23)c1O	1.1µM*	-1%	i	u	46
Cc1ccc2occ(CC(=O)Nc3ccc(S(N)(=O)=O)cc3)c2c1	-8%	x	i	9%	x
Cc1ccc(-n2ncc(C(=O)NCc3cccs3)c2C2CCN(C(=O)OC(C)(C)C)CC2)cc1C	x	x	x	-18%	x
CCN1CCN(c2ccc(NC(=O)c3cccc(F)c3)cc2Cl)CC1	30%	0%	i	-16%	-50*
O=C(CN1C(=O)/C(=C/c2ccccc2)SC1=S)NC1C=CS(=O)(=O)C1 (centres undefined)	-7%	1%	i	-18%	u
CCOC(=O)C1(Cc2ccccc2)CCN(Cc2ccc3c(c2)OCCO3)CC1	4%	-6%	i	-14%	18
CCN(CC)c1ccc(/C=N/NC(=O)c2cccc(S(=O)(=O)N3CCOCC3)c2)c(O)c1	1.9µM*	-1%	x	u	200
O=C1CC(c2ccc(Cl)cc2)CC(=O)C1CS(=O)(=O)c1ccccc1 (centres undefined)	6%	-4%	i	-1%	-58*
SMILES	ATXN2 expr inh	USP2a block	ATXN viability	USP1 inh	IL-1B inflam inh
COC(=O)[C@@H](NC(=O)C1CCCN(c2nc(C)c3ccc(C)cc3n2)C1)C(C)C (some centres undefined)	x	x	i	x	x
Nc1ccc(S(=O)(=O)Nc2ccccc2)cc1	7%	x	i	x	x
Cc1ccc(S(=O)(=O)N(C)C)cc1NC(=O)COC(=O)c1ccc2ccccc2n1	9%	-2%	i	-3%	17
CN(CC/C=C1/c2ccccc2CSc2ccccc21)CCCO	-10%	4%	i	-10%	-58*
Cn1cc([N+](=O)[O-])c(C(=O)Nc2ccc(C3CCCCC3)cc2)n1	2%	0%	u	-19%	x
Cn1ncc2c(N3CCN(c4ccc(Cl)c(Cl)c4)CC3)ncnc21	0.95µM*	2%	i	-12%	-60*
CNc1c2cccc(C)c2nc2c(C(=O)NCCN(C)C)cccc12	u	x	x	-17%	-117*
O=C(Cc1ccc(Cl)cc1)Nc1ncc([N+](=O)[O-])s1	5%	3%	i	-6%	33
Cc1ccc(/C=N/NC(=O)NC2CCCCC2)o1	19%	0%	i	-2%	-15
NS(=O)(=O)c1ccc(N2N=C(c3ccccc3)CC2c2ccc(Br)cc2)cc1 (centres undefined)	u	x	u	x	-25
C/C(=C1\CCOC(=O)S1)N(C=O)Cc1cnc(C)nc1N	5%	x	i	x	x
Cc1c(C#N)c(O)n(CCO)c(=O)c1N=Nc1ccc2c(c1)COC2=O	-1%	-1%	u	4%	-57*
NC(=S)NN=C1c2ccccc2-c2ccccc21	x	3%	1.4µM*	-11%	-15
CSc1ccc(C(=O)C2CCCN(Cc3cccn3-c3cccnc3)C2)cc1 (centres undefined)	-31%	-1%	u	u	-96*
CCCC1C(=O)Nc2ccccc2N1C(=O)c1ccc(C(C)(C)C)cc1 (centres undefined)	-14%	-1%	i	-14%	-82*
Cc1ccc(S(=O)(=O)NCC(=O)NCC2COc3ccccc3O2)cc1C (centres undefined)	-19%	2%	i	-12%	41
CC(=Cc1ccccc1)C(=O)c1ccccc1	x	x	i	-13%	35
CCOc1ccc(S(=O)(=O)N(C)CC(=O)N2CCN(CC)CC2)cc1	5%	4%	i	-8%	-18
O=C(Cc1coc2cc3c(cc12)CCC3)NC1CCCCCCC1	13%	1%	i	-26%	0
Cn1c(SCc2ccc(F)cc2)nc2ccc(C(=O)NCc3cccc(Cl)c3)cc21	-2%	x	i	-7%	x
COc1cccc(CNC(=O)c2c(OC)cc(=O)n3c2CCN(C(=O)c2ccc(C)cc2C)CC3)c1	x	x	i	x	x
CN(C)c1ccc(CN(Cc2ccco2)C(=O)COc2ccc(F)cc2)cc1	x	x	x	-26%	x
Cc1cccc2cc3c(nc12)SC(=NCC1CCCO1)N(Cc1ccco1)C3 (centres undefined)	-19%	-10%	i	-13%	-100*
